We go through 16 compounds from PubChem BioAssay (NCATS).

Assay [1] has as its target Phosphoglycerate kinase, glycosomal (Trypanosoma brucei brucei) (UniProt P07378). The assay is described as follows: qHTS for inhibitors of Phosphogylcerate Kinase: Hit Validation Screen (AID 686980). Further: potency means the concentration at half of the fitted maximal effect; nearly all actives have a fitted effect of over 65% in size. To be noted: TbPGK coupled GAPDH assay, Kinase-Glo luminescence. The procedure, abridged:
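Recombinant glycosomal PGK reaction used 1,3-bisphosphoglycerate generated in-well by GAPDH (100nM final) in 100mM TEA pH 7.6, 5mM MgCl2, 0.01% Tween-20. After 60 minutes at room temperature, ATP was read by Kinase-Glo Plus luminescence end-point.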
A general note: In qHTS, concentration-response curves come from the screen itself.

Assay [2] deals with DNA polymerase iota (Homo sapiens) (UniProt Q9UNA4). The assay can be described thus: qHTS for Inhibitors of Polymerase Iota: Confirmatory Assay for Cherry-picked Compounds (AID 720496). Further: potency means the concentration at half of the fitted maximal effect. To be noted: Pol iota primer extension, TAMRA/BHQ fluorescence. The method in brief:
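Enzyme (10 nM Pol iota) and compound sit together for 15 min at room temperature. Adding annealed primer/TAMRA-reporter/BHQ-2-template substrate, 50 nM final, starts the reaction, which is followed by fluorescence over 10 min.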

Assay [3] addresses Bifunctional 3'-5' exonuclease/ATP-dependent helicase WRN (Homo sapiens) (UniProt Q14191). The assay can be described thus: qHTS for Inhibitors of WRN Helicase: Confirmatory Assay for Cherry-picked Compounds. (AID 720497). Further: potency means the concentration at half of the fitted maximal effect; nearly all actives have a fitted effect of over 65% in size. The conditions noted are these: WRN helicase DNA unwinding, fluorescence kinetic. The method in brief:
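Kinetic fluorescence unwinding readout (525/598 nm) of a forked duplex oligonucleotide substrate, 100 nM, with 2 mM ATP and 20 nM WRN. Compounds were added 15 min before substrate at room temperature. Activity was scaled between uninhibited enzyme and buffer-only controls.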

Assay [4] is described as follows: qHTS for Inhibitors of WRN Helicase: Thiazole Orange DNA Binding Counterscreen (AID 720499).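 Further: drop in dye fluorescence marks compound binding to DNA; nearly all actives have a fitted effect of over 60% in size.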 The conditions noted are these: thiazole orange DNA binding displacement, fluorescence; series mostly up to 57.1 µM. The procedure, abridged: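 Dye-displacement counterscreen: 50 nM DNA + 100 nM ThO, cpd added by pintool, 15 min RT, fluorescence ex 480/em 530 nm.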
Assay [5] deals with DNA polymerase kappa (Homo sapiens) (UniProt Q9UBT6). The assay can be described thus: qHTS for Inhibitors of Polymerase Kappa: Confirmatory Assay for Cherry-picked Compounds (AID 720501). Further: potency means the concentration at half of the fitted maximal effect. To be noted: purified Pol-kappa, fluorescent strand-displacement substrate. The procedure, abridged:
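Human Pol-kappa, dispensed at 10 nM, was preincubated with compounds for 15 min at room temperature. Reactions were started with primer/template substrate (50 nM final) carrying a TAMRA reporter strand and BHQ-2-quenched template, and fluorescence (ex 525/em 598 nm) was read at 0 and 10 min.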

Assay [6] has as its target RecQ-like DNA helicase BLM (Homo sapiens) (UniProt P54132). The assay is described as follows: qHTS for Inhibitors of WRN Helicase: BLM Helicase Counterscreen for WRN Inhibitors (AID 720503). Further: potency means the concentration at half of the fitted maximal effect; nearly all actives have a fitted effect of over 60% in size. The conditions noted are these: Recombinant BLM helicase DNA unwinding, red fluorescence. The method in brief: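 BLM at 1 nM was preincubated with compound for 15 min at room temperature in 25 mM Tris-HCl pH 8.0, 50 mM NaCl, 2 mM MgCl2, 1 mM DTT and 0.01% Tween-20. Unwinding was started with 100 nM DNA and 2 mM ATP (final). Fluorescence (ex 525/em 598 nm) was read twice, 15 min apart, and normalized to enzyme-free and DMSO controls.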

Assay [7] is described as follows: Confirmation and Secondary Assay for Modulators of Hemoglobin Beta Chain Splicing at IVS2 654 locus (AID 910).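 Further: per-well total GFP intensity by laser scanning cytometry after 2-day treatment.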 To be noted: HeLa EGFP-654 splicing reporter, GFP fluorescence, 48 h; series mostly up to 46.1 µM. The method in brief:
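HeLa cells stably carrying EGFP interrupted by mutant beta-globin IVS2-654 intron (CMV-driven) were treated with compound for 2 days at 37C; corrected splicing was scored as total peak GFP intensity per well (488 nm excitation, 500-520 nm emission).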

Assay [8] is described as follows: Confirmation and Secondary Assay for Modulators of Hemoglobin Beta Chain Splicing at IVS2 705 locus (AID 930).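 Further: HeLa cells stably expressing the EGFP-705 splicing reporter.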 The conditions noted are these: HeLa EGFP-705 splicing reporter, GFP fluorescence, 48 h; series mostly up to 46.1 µM. The method in brief:
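Restored EGFP fluorescence after 2-day compound exposure reports splicing correction in IVS2-705 EGFP reporter HeLa cells; positive control was 500 nM splice-blocking PNA oligo. Signal measured as well total peak GFP intensity (488 nm excitation).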

Assay [9] has as its target Ubiquitin carboxyl-terminal hydrolase 1 (Homo sapiens) (UniProt O94782). The assay can be described thus: Inhibitors of USP1/UAF1: Pilot qHTS (AID 504865). Further: nearly all actives have a fitted effect of over 35% in size. Further: potency means the concentration at half of the fitted maximal effect. To be noted: purified USP1/UAF1, Ub-rhodamine cleavage fluorescence; series mostly up to 114 µM. The procedure, abridged: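 1nM USP1/UAF1 + cpd, 15 min RT; start w/ Ub-Rho 150nM final; kinetic FL 480/540 nm, 6 reads q60 s. Buffer 50mM HEPES pH 7.8, 0.5mM EDTA, 1mM TCEP, 0.01% Tween-20, 0.1 mg/ml BSA.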

Assay [10] addresses Cytochrome P450 3A4 (Homo sapiens) (UniProt P08684). The assay can be described thus: qHTS Assay for Inhibitors and Substrates of Cytochrome P450 3A4 (AID 884). Further: nearly all actives have a fitted effect of over 50% in size. To be noted: recombinant CYP3A4, Luciferin-PPXE luminescence; series mostly up to 57.1 µM. The procedure, abridged:
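Luminescent readout of luciferin produced by CYP3A4 (20 nM) dealkylation of Luciferin-PPXE, 25 uM (its KM). NADPH-driven reaction ran 60 min at RT after 10 min compound preincubation; data scaled to 57 uM ketoconazole as 100% inhibition.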

For assay [11], the target named is Luciferin 4-monooxygenase (Photinus pyralis) (UniProt P08659). The assay can be described thus: Biochemical firefly luciferase enzyme assay for NPC (AID 624030).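 Further: purified P. pyralis luciferase at 10 nM with luciferin and ATP substrate; nearly all actives have a fitted effect of over 70% in size.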 The conditions noted are these: purified P. pyralis luciferase, luminescence, 5 min; series mostly up to 58.6 µM. The method in brief:
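Counter-screen for direct inhibition of the luciferase enzyme by approved-drug library compounds, run at 10 nM enzyme in 50 mM Tris acetate (final). Luminescence was read within 5 min of enzyme-buffer addition and normalized to PTC124 versus DMSO (0%).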

Assay [12] in a line: S16 Schwann cell viability assay (CellTiter-Glo assay) (AID 624031).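 Further: cellular ATP luminescence as a viability measure; nearly all actives have a fitted effect of over 70% in size.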 To be noted: S16 rat Schwann cells viability, 24 h; series mostly up to 57.5 µM. The procedure, abridged: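 CellTiter-Glo ATP luminescence counter-screen in untransfected S16 rat Schwann cells, 24h compound exposure at 37 degree Celsius after overnight seeding (500-750 cells/well); response scaled between cell-free wells and DMSO (0% activity), curves classed by r2 and magnitude.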
A general note: In ATP-based viability assays light output follows the ATP content of the culture.

The nature of assay [13]: S16 Schwann cell PMP22 intronic element firefly luciferase assay (AID 624032). Further: nearly all actives have a fitted effect of over 30% in size. The conditions noted are these: S16 rat Schwann cells, PMP22 element FLuc, 24 h; series mostly up to 57.5 µM. The procedure, abridged: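 Rat S16 Schwann cells stably carrying a PMP22 intronic element-driven Fluc reporter were seeded overnight, then exposed to compounds for 24 h at 37 °C. Luminescence was normalized to PTC124 (positive control) and DMSO (0% activity).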

In assay [14] the test system is DIV14. The assay can be described thus: qHTS profiling for inhibitors of Plasmodium falciparum proliferation (AID 504749). Further: nearly all actives have a fitted effect of over 60% in size. Further: potency means the concentration at half of the fitted maximal effect. The conditions noted are these: P. falciparum in erythrocytes, SYBR Green DNA, 72 h; series mostly up to 28.7 µM. The procedure, abridged:
(§1)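 Fluorescence of SYBR Green-bound parasite DNA, read at 485/535 nm, served as the growth measure. Infected erythrocytes were cultured with compound 72 h; artemisinin (0.29 uM) and DMSO wells defined the normalization range.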

Assay [15] relates to DIV17. The assay is described as above. To be noted: P. falciparum in erythrocytes, SYBR Green DNA, 72 h; series mostly up to 28.7 µM. The procedure, abridged:
as §1

Assay [16] has as its target Tumor susceptibility gene 101 protein (Homo sapiens) (UniProt Q99816). The assay is described as follows: qHTS Assay for Iinhibitors of HIV-1 Budding by Blocking the Interaction of PTAP/TSG101: Hit Validation (AID 651600). Further: nearly all actives have a fitted effect of over 70% in size. The conditions noted are these: PTAP peptide/TSG101 UEV interaction, biochemical assay; series mostly up to 57.5 µM. The procedure, abridged:
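Tsg101 binding domain 10 uM + FITC-PTAP peptide 50 nM (final), 10 mM HEPES pH 7.5/0.15 M NaCl/0.01% Tween 20/3 mM EDTA/0.1 mM TCEP; 20 min RT; FP read, FITC filters.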

Assay [17] is described as follows: S16 Schwann cell PMP22 intronic element beta-lactamase assay (AID 624044; calls by dose curve; further: nearly all actives have a fitted effect of over 15% in size; further: potency means the concentration at half of the fitted maximal effect). To be noted: S16 rat Schwann cells, PMP22 element beta-lactamase FRET, 24 h; ratio activity, negative = inhibition: at 38.3 µM (top of the series). The method in brief:
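Beta-lactamase reporter under a PMP22 intronic regulatory element in stable S16 rat Schwann cells; 24 h compound exposure. 460 nm blue signal normalized between DMSO (0%) and potassium clavulanate, with 535 nm FRET tracking viability; curves classed by r2 and response.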

The structures appear in SMILES notation. Inconclusive results are not listed. The list shows a part of the results. Activity calls are given as the source filed them. Unless noted, the call rests on the fitted dose curve; in most records, active means well fitted curve in the direction sought with a large enough effect; inconclusive means small, poorly fitted or top-dose-only effect, or another doubt; inactive means no such curve, though single readings can be large; an effect the other way counts as inactive or inconclusive.

Cytochrome P450 3A4 (Homo sapiens), sequence (P08684 whole entry, looked up): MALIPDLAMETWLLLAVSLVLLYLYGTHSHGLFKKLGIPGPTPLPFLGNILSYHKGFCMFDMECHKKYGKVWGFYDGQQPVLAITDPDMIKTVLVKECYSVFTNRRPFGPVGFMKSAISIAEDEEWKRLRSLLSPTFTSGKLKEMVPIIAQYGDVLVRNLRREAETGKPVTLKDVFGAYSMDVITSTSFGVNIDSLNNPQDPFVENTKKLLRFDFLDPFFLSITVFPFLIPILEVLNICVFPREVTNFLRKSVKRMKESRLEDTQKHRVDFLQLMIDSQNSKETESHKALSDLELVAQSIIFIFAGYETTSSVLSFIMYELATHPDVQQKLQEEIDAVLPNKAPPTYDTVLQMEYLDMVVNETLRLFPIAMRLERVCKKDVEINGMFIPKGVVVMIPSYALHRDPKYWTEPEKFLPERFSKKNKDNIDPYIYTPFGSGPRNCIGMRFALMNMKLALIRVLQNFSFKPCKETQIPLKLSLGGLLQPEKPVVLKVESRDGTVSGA
Luciferin 4-monooxygenase (Photinus pyralis), sequence (P08659 whole entry, looked up): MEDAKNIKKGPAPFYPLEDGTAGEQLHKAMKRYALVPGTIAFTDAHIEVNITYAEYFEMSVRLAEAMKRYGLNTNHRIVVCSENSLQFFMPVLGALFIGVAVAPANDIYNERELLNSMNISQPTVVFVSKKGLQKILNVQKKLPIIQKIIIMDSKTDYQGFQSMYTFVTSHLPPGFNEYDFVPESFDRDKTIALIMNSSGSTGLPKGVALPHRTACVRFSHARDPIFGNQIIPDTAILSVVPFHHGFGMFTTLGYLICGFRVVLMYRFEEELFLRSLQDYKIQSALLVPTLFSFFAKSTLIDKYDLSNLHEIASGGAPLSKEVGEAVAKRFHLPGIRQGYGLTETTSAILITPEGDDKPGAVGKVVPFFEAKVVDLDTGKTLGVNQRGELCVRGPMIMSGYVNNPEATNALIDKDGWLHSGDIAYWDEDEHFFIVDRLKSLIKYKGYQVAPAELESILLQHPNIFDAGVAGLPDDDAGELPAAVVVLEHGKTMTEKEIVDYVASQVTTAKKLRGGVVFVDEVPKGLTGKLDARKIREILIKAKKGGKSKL
Ubiquitin carboxyl-terminal hydrolase 1 (Homo sapiens), sequence (O94782 whole entry, looked up): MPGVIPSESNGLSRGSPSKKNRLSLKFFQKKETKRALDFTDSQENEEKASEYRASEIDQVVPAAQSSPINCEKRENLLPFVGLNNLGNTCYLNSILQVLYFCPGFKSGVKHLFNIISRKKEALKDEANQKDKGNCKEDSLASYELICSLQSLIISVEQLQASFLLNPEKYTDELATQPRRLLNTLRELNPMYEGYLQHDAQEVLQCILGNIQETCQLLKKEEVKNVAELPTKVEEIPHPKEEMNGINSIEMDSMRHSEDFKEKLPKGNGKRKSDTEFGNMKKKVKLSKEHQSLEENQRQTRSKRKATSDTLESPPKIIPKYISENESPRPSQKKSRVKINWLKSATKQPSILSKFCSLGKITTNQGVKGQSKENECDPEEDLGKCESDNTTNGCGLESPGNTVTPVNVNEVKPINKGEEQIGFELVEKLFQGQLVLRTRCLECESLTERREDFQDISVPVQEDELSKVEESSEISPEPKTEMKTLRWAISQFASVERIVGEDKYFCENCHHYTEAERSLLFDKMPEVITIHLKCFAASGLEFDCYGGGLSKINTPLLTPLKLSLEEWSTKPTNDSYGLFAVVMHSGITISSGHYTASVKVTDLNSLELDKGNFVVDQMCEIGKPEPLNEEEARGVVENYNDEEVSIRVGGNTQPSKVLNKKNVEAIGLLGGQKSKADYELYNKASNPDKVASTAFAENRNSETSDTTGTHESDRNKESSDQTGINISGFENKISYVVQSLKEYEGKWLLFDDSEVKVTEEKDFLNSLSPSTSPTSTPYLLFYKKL
Tumor susceptibility gene 101 protein (Homo sapiens), sequence (Q99816 whole entry, looked up, the tested form may be a part): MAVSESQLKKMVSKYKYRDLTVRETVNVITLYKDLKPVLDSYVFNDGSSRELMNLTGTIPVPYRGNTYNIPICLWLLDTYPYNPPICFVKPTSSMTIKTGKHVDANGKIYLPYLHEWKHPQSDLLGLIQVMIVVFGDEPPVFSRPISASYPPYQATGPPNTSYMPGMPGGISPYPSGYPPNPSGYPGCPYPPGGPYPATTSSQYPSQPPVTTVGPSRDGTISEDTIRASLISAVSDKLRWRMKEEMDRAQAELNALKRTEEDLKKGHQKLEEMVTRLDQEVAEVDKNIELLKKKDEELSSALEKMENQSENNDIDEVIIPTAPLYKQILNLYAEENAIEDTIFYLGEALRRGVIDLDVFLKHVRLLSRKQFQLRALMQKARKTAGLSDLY
Phosphoglycerate kinase, glycosomal (Trypanosoma brucei brucei), sequence (P07378 whole entry, looked up): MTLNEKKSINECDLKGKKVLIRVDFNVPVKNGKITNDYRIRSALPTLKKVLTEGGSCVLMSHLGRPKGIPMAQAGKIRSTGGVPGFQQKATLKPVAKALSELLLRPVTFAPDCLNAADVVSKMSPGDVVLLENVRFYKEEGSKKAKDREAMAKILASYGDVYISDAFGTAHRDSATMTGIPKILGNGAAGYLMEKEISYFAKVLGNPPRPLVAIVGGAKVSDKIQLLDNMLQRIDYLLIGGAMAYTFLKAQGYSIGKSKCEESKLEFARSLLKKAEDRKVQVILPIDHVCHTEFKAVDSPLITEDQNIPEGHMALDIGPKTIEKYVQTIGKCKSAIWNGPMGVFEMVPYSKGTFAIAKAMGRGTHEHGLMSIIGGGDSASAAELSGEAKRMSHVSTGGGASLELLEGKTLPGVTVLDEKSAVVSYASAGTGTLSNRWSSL
RecQ-like DNA helicase BLM (Homo sapiens), sequence (P54132 whole entry, looked up): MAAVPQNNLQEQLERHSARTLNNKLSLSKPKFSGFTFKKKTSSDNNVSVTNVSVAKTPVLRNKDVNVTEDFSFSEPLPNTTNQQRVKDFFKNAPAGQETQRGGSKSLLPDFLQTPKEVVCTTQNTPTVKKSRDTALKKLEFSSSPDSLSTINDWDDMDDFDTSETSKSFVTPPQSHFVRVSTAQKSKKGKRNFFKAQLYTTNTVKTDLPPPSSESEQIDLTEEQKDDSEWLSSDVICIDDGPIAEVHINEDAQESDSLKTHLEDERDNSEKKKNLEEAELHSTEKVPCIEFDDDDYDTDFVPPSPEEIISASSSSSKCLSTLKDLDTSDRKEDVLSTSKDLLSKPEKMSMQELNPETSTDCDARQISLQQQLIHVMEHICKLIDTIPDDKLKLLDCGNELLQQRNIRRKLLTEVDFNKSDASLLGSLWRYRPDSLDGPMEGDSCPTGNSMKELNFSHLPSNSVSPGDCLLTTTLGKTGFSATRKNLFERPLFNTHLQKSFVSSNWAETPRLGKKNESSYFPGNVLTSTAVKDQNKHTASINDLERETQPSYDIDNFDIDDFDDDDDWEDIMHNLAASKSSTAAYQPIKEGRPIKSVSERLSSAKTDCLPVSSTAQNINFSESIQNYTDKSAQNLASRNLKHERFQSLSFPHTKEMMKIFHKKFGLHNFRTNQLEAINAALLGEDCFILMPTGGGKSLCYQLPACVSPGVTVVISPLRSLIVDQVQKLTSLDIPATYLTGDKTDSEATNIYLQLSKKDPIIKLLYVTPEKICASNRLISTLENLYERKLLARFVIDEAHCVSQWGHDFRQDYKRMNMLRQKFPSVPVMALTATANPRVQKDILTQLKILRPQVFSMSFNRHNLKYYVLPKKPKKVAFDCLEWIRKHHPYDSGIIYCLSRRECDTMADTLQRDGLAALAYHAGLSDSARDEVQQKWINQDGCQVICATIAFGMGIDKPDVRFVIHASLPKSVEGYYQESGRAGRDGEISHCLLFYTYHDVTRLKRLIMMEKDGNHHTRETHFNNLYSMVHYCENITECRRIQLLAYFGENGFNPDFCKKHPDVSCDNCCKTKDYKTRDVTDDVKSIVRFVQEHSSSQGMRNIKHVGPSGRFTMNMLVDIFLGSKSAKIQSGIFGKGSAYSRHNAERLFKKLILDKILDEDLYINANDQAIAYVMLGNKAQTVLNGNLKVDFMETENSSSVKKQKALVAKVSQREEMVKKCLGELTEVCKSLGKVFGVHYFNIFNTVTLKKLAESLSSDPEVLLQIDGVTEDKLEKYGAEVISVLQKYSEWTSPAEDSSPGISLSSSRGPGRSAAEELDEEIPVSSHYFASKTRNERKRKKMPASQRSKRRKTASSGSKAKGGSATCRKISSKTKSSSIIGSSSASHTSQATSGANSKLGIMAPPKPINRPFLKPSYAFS
DNA polymerase kappa (Homo sapiens), sequence (Q9UBT6 whole entry, looked up): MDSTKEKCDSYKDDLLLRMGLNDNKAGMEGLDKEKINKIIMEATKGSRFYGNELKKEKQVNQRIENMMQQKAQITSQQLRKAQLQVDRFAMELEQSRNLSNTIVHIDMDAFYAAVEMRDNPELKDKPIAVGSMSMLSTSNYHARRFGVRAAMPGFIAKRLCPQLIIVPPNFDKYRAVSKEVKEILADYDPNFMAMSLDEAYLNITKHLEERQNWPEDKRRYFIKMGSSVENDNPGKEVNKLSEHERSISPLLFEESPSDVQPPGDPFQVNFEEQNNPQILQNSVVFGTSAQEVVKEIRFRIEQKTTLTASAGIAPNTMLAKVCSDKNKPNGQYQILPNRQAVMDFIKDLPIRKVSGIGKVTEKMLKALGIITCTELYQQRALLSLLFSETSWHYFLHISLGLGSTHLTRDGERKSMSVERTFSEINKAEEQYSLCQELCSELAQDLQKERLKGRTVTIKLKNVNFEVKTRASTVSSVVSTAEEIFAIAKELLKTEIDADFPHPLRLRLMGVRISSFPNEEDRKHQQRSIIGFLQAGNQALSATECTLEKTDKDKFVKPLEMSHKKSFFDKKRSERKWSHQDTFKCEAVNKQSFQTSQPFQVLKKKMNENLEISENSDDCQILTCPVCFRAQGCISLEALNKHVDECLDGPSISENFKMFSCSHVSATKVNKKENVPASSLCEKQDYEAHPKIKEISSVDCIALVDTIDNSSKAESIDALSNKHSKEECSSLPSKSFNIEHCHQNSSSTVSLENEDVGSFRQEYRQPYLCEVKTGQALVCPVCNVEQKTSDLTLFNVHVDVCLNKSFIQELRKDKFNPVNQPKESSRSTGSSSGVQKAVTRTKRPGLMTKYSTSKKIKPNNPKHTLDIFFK

As for `COc1ccc(-c2nc3c(c(SCC(=O)Nc4ccc(C(=O)O)cc4)n2)Cc2ccccc2O3)cc1`, the Potency is 3.26 µM (active) in assay [1]; 4.23 µM (active) in assay [2]; 7.64 µM (active) in [3]; 2.67 µM (active) in assay [5]; 3.04 µM (active) in assay [6]. For the same compound, the result in assay [4] was inactive.

`CC(=O)OCC1=C(C(=O)O)N2C(=O)C(NC(=O)CSc3ccncc3)[C@@H]2SC1` (stereo partly drawn): the Potency entry in [7], in assay [8] and in assay [9] was “inactive” in each case.

As for `CO/N=C(/C(=O)N[C@H]1C(=O)N2C(C(=O)O)=C(COC(C)=O)CSC12)c1csc(N)n1` (stereo partly drawn), the Potency entry in assay [10], in [7] and in [8] was “inactive” throughout. Also, in assay [9], the Potency is 39.8 µM (active).

With `C[C@@H]1C(SC2Cn3cnc[n+]3C2)=C(C(=O)[O-])N2C(=O)[C@H]([C@@H](C)O)[C@@H]12` (stereo partly drawn), the Potency result in assay [9], in assay [11], in assay [12], in assay [13], in [14] and in assay [15] was “inactive” throughout.

In the case of `CC(=O)Nc1ccc2nc3c(=O)[nH]c(=O)[nH]c3nc2c1`, the Potency result in assay [16] is “inactive”.

On to `CC12C=CC(=O)C=C1[C@@H](F)CC1C2C(O)CC2(C)C1CC[C@]2(O)C(=O)CO` (stereo partly drawn), for which the Potency entry in [9], in [11], in assay [12], in assay [13], in assay [14] and in assay [15] was “inactive” each time.

`OCC1O[C@@H](O[C@@H]2C(CO)OC(O)C(O)C2O)C(O)C(O)C1O` (stereo partly drawn): the Potency result in [9], in assay [11], in assay [12], in [13], in assay [17] and in [14] was “inactive” each time. Moreover, the Potency result in assay [15] was “inactive”.

`CO/N=C(/C(=O)NC1C(=O)N2C(C(=O)O)=C(COC(N)=O)CSC12)c1ccco1` (stereo not drawn): the Potency entry in [10], in assay [7], in assay [8] and in [9] was “inactive” each time.

For `CO/N=C(/C(=O)N[C@@H]1C(=O)N2C(C(=O)O)=C(CSc3nc(C)c(CC(=O)O)s3)CS[C@H]12)c1csc(N)n1`, the Potency result in assay [9], in [11], in assay [12], in assay [13], in assay [17] and in assay [14] was “inactive” throughout. The Potency result in [15] is “inactive”.

`CO/N=C(/C(=O)N[C@@H]1C(=O)N2C(C(=O)O)=C(C[n+]3ccc(N)n3CCO)CS[C@H]12)c1csc(N)n1`: the Potency entry in assay [9], in assay [12], in assay [13], in [14] and in assay [15] was “inactive” throughout.

With `COc1cccc2c1C(=O)c1c(O)c3c(c(O)c1C2=O)C[C@@](O)(C(=O)CO)C[C@@H]3OC1CC(N)C(O)C(C)O1` (stereo partly drawn), the Potency in assay [9] was 50.1 µM (active); in [17], 0.354 µM (active); in assay [14], 1.69 µM (active); in assay [15], 1.69 µM (active). The Potency result in [11], in [12], in assay [13] and in assay [16] was “inactive” each time.

For `CC1(C)C2CC[C@]1(C)[C@@H](O)C2`, the Potency entry in assay [9], in assay [11], in assay [12], in [17], in [14] and in assay [15] was “inactive” each time.

In the case of `O=C(O)CC(O)CC(O)/C=C/c1c(C2CC2)nc2ccccc2c1-c1ccc(F)cc1` (stereo not drawn), the Potency result in assay [9], in [11], in [12], in assay [17], in [14] and in assay [15] was “inactive” each time.

As to `CCCCN1CC(O)C(O)C(O)C1CO` (stereo not drawn), the Potency result in assay [9], in assay [12], in assay [13], in assay [17], in assay [14] and in assay [15] was “inactive” throughout.

As for `CNC1C(O)C(OC2C(N)CC(N)C(OC3OC(CN)=CCC3N)C2O)OCC1(C)O` (stereo not drawn), the Potency entry in [9], in assay [12], in [13], in assay [14] and in [15] was “inactive” throughout.

For the compound `CCN1CCN(C(=O)NC(C(=O)NC2C(=O)N3C(C(=O)O)=C(CSc4nnnn4C)CSC23)c2ccc(O)cc2)C(=O)C1=O` (stereo not drawn), the Potency result in [10], in assay [7], in [8], in assay [9], in [12] and in assay [13] was “inactive” each time. The Potency entry in [14] and in assay [15] was “inactive” in each case.
